Experimental data reported in PubChem BioAssay AID652017 (The Scripps Research Institute Molecular Screening Center, 2013).
Hit rate of the full screen: of about 370,000 compounds, about 3,800 (1%) were called active. This is one part of a sample in which actives are shown more often than they occur. Rule as the data show it: active = activation above about 7.8%; inactive = the rest.

Assay: SMARCA2 (BRM) function activators, primary screen, cell-based, luminescence, high throughput (AID 652017);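 also: 0% = vehicle wells and 100% = reference activator wells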
Settings: MG213 cells, MMTV-luciferase reporter, dexamethasone, overnight; at 9.1 µM; active compounds read high

| Compound | activation |
| --- | --- |
| O=C(Nc1ccc2nc3n(c(=O)c2c1)CCCC3)c1ccc(Cl)nc1 | -1.5% (inactive) |
| CCC(=O)Nc1ccc2c(c1)C(=O)N(C)[C@H]1CC[C@H](CC(=O)NCCOC)O[C@@H]1CO2 | -1.86% (inactive) |
| CCNC(=S)N1CCN(S(=O)(=O)c2ccc(Cl)s2)CC1 | -1.32% (inactive) |
| COc1ccc(-c2cc(C3CCN(c4ncccc4[N+](=O)[O-])CC3)[nH]n2)cc1 | -2.21% (inactive) |
| CCCCN(CC)C(=S)Nc1ccc2nc3n(c(=O)c2c1)CCCCC3 | -4.18% (inactive) |
| C=CCN1C(=O)[C@@H](CC(=O)N2CCN(C(=O)OCC)CC2)[C@]2(C(=O)OCC)CCCCC/C=C/12 | 0.06% (inactive) |
| CCC(=O)Nc1ccc2c(c1)C(=O)N(C)[C@@H]1CC[C@@H](CC(=O)NCCc3ccccc3)O[C@H]1CO2 | -2.13% (inactive) |
| Nn1c(SCC(=O)N2c3ccccc3Sc3ccccc32)nnc1-c1n[nH]c2c1CCC2 | -2.45% (inactive) |
| O=[N+]([O-])c1ccc(CN2CC(N3CC=CC3)CS2(=O)=O)cc1 (stereo not given) | -2.21% (inactive) |
| CC(=O)Oc1ccc(-c2cccc(C(=O)N3CCCCC3)c2)cc1 | 1.59% (inactive) |
| COc1ccc2c(C(C)c3ccc(N)cc3)cn(C)c2c1 (stereo not given) | -3.82% (inactive) |
| COc1ccc(NC(=O)c2sccc2SCC#N)cc1 | 8.69% (active) |
| FC(F)(F)c1cccc(-c2nc3ccccc3n2C(c2ccccc2)c2nc3ccccc3[nH]2)c1 (stereo not given) | 9.93% (active) |
| CCN(CC)C(=O)CSc1nnc(-c2cccc(OC)c2)o1 | 8.29% (active) |
| NC(=O)Cc1ccc2sc(-c3ccccc3)nc2c1 | 2.7% (inactive) |
| O=C(NCCCn1ccnc1)c1cc2c(s1)CCCC2 | -1.02% (inactive) |
| Cc1cc(NS(=O)(=O)c2ccc(NC(=O)CSc3nnc(-c4ccc(C(C)(C)C)cc4)n3Cc3ccco3)cc2)nc(C)n1 | -2% (inactive) |
| COc1ccc(NC(=O)ON=C2c3ccccc3-c3ccccc32)cc1 | 3.56% (inactive) |
| CN1C(=O)C2(OCCCO2)c2cc(Cl)ccc21 | -0.14% (inactive) |
| COc1ccc(-c2csc(Cc3nc(O)cs3)n2)cc1 | 16.8% (active) |
| COC(=O)C1CN(CC(C)C)CCS(=O)(=O)N1Cc1ccc(F)cc1 (stereo not given) | 1.2% (inactive) |
| Cc1c(CCO)c(=O)n(-c2ccccc2)n1S(=O)(=O)c1ccc(F)cc1 | -2.63% (inactive) |
| O=C(Nc1cc(=O)[nH]c2ncnn12)c1ccccc1Cl | 8.25% (active) |
| COC(=O)C1CN(Cc2ccc(F)cc2)CCS(=O)(=O)N1Cc1ccc(Cl)cc1 (stereo not given) | -2.03% (inactive) |
| COc1cccc(OCCOc2cccc(/C=N/n3cnnc3)c2)c1 | 10.1% (active) |
| Cc1ccc(NS(=O)(=O)c2ccc(C(C)C)cc2)cc1S(=O)(=O)N1CCOCC1 | -0.94% (inactive) |
| COc1ccc(-c2cc3ncccc3cn2)cc1 | 8.94% (active) |
| O=C(O)c1ccc(NC(=O)c2ccc(COc3ccc(Cl)cc3)o2)cc1 | -1.89% (inactive) |

| Compound | activation |
| --- | --- |
| CC1CCCCC1NC(=O)CN1CCC(O)(c2ccc3c(c2)OCO3)CC1 (stereo not given) | 8.42% (active) |
| Cn1c(SCC(=O)Nc2cccc(NC(=O)c3cccs3)c2)nnc1-c1ccncc1 | 2.18% (inactive) |
| Cc1cc(C)n2c(Nc3c(C)cccc3C)c(CCc3ccccc3)nc2n1 | 0.46% (inactive) |
| CC(=O)Nc1cc(-c2ccc(N3CCN(C)CC3)cc2)cn2c(-c3cccc(C(=O)N(C)C)c3)cnc12 | 5.35% (inactive) |
| C=CS(=O)(=O)N(Cc1nnn(Cc2ccccc2)c1Br)[C@H](C(=O)OC)C(C)C | 3.93% (inactive) |
| CC(C)C(=O)NC(NC(=S)NC1CCS(=O)(=O)C1)C(Cl)(Cl)Cl (stereo not given) | 1.31% (inactive) |
| Nc1[nH]c(/C=C2/CCCCC2n2[nH]c(=O)n(-c3ccccc3)c2=O)c(Cc2ccccc2)[n+]1Cc1ccccc1 (stereo not given) | -4.04% (inactive) |
| C=CCn1c(SCC(N)=O)nnc1-c1ccccc1OC | -5.95% (inactive) |
| Cc1c(C#N)c(NC(=O)c2ccccc2)n(Cc2ccccc2)c1C | -1.06% (inactive) |
| COC(=O)C[C@@H]1CC[C@@H]2[C@H](COc3ccc(NC(=O)c4cccc(F)c4)cc3C(=O)N2C)O1 | -3.28% (inactive) |
| CCOC(=O)c1c(NC(=S)SC)sc(C(=O)N2CCc3ccccc3C2)c1C | -2.6% (inactive) |
| CC(C)(C)N1CC(c2nc3ccccc3n2Cc2ccc(F)cc2)CC1=O (stereo not given) | 4.59% (inactive) |
| COc1ccc(-n2c(SCC(=O)Nc3ccc(C)c(Cl)c3)nc3ccccc3c2=O)cc1 | -5.45% (inactive) |
| CN(C)c1nc(=Nc2cccc(Cl)c2)ss1 | 10.5% (active) |
| Cn1c(SCC(=O)c2ccccc2)ncc(C(=O)Nc2ccc(F)cc2)c1=O | -2.22% (inactive) |
| Cc1ccccc1OCCOc1ccc([N+](=O)[O-])cc1/C=N/n1cnnc1 | -1.85% (inactive) |
| Cc1ccccc1C(=O)O | -3.71% (inactive) |
| CC(C)CC(=O)Nc1nnc(S(=O)(=O)N(C)c2ccc(Cl)cc2)s1 | 1.27% (inactive) |
| CC1CN(Cc2ccco2)C(=S)N(c2ccccc2)C1=O (stereo not given) | -1.86% (inactive) |
| O=C(c1cc(COc2ccc(F)cc2F)on1)N1CCOCC1 | 2.32% (inactive) |
| Nc1ccc2c(c1)C(=Cc1cccnc1)c1ccccc1-2 | 0.27% (inactive) |
| CC(C)CNC(=O)C1(C)CCCN1C(=O)CSc1ccccc1 (stereo not given) | -1.93% (inactive) |
| O=C(Cc1ccc(Br)cc1)NCCN1CCOCC1 | 5.26% (inactive) |
| O=C(Nc1ccc(NC(=O)c2cccs2)cn1)c1ccco1 | 9.66% (active) |
| O=C(COc1cc(Cl)c(Cl)cc1Cl)NC(=O)NC1CCCC1 | -2.73% (inactive) |
| CCN(CC)CCOC(=O)c1ccc(NC(=O)CNC(=O)c2ccccc2)cc1 | -3.5% (inactive) |
| COc1ccc(C(=O)Nc2ccnn2C2CCN(Cc3ccncc3)CC2)cc1 | -1.75% (inactive) |
